Screen size: about 100,000 compounds; about 620 (0.62%) were called active. What follows is part of a selection rich in actives, with near analogues and random picks from the rest. A number with no mark means an inactive call. The calls were made as follows: active = z-score of 3 or more in at least 2 runs; inactive = the rest.

The source of these data is PubChem BioAssay AID1259389 (Center for Chemical Genomics, University of Michigan, 2018).

The nature of this assay: TAR RNA-Tat peptide displacers, HIV-1, primary screen, biochemical, FRET, FAM/TAMRA-labeled Tat (AID 1259389). As to conditions: HIV-1 TAR RNA, Tat peptide displacement FRET; active compounds read high.
As to `CCOc1cccc2c1N[C@@H](c1ccc(C(=O)O)cc1)[C@H]1CC=C[C@@H]21`, the z-score is 21.4 (active).
For `C=C(C)COc1ccc2oc(C)c(C(=O)OCC)c2c1`, the z-score is 0.55.
The result for `Cc1ccc2nc(Nc3ncc4c(n3)CC(C)(C)CC4=O)nc(C)c2c1` reads 1.31; that for `O=c1c(NC2CCCC2)c(-c2ccc3c(c2)CCCC3)c1=O`, -0.58.
The figure for `O=C(Nc1ccccc1Br)c1cnn(-c2ccccc2)c1-n1cccc1` is 1.05; for `Cc1ccc(C)c(N2CCN(c3ncnc4sc(C(=O)O)c(C)c34)CC2)c1` it is 4.41 (active); for `COc1ccc(-c2nc3ccccc3[nH]2)cc1OC` it is 2.05.
Turning to `COC(=O)c1ccc(C2C(C(=O)OC3CCCC3)=C(C)NC3=C2C(=O)CCC3)cc1` (stereo not drawn), the z-score was 2.05.
The figure for `Cc1cccc(-n2nc(C)c3c(C)cc(=O)oc32)c1` is -1.35; for `O=C(CSc1ccc(-c2ccccn2)nn1)Nc1ccccc1` it is 2.09; for `CCC1CN(C(=O)Nc2ccccc2)c2ccccc2O1` (stereo not drawn) it is 1.11.
As to `CC(C)NC(=O)c1sc(=S)n2c1[nH]c(=O)c1ccc(C(=O)NCCN(C)C)cc12`, the z-score was 7.52 (active).
The result for `CCN1CCN(c2ncnc3sc(C(=O)N4CCC(N5CCCCC5)CC4)c(C)c23)CC1` reads 1.72; that for `Cc1c(C(=O)N2CCC(C)CC2)c(S(=O)(=O)N2CCN(C3CCCCC3)CC2)c(C)n1C`, 1.14; that for `CCc1nc2nc(CSc3nnc(NC(=O)c4ccccc4)s3)cc(=O)n2[nH]1`, 2.53.
For `COC(=O)c1ccc([C@@H]2Nc3ccc(F)cc3[C@@H]3C=CC[C@@H]32)cc1`, the z-score was 1.86.
`O=S(=O)(c1ccc(Cl)cc1)N(Cc1nc(-c2ccccc2)no1)C1CCCCC1`: the z-score is -0.39.
`Cc1ccc2occ(C3Nc4cc(C)c(C)cc4NC4=C3C(=O)CC(C)(C)C4)c(=O)c2c1` (stereo not drawn): the z-score is 0.26.
The figure for `COc1ccc(-c2nn3c(-c4ccccc4)nnc3s2)cc1OC` is 21 (active); for `CCc1ccc(Nc2nn3c(=O)c4cc5c(cc4nc3s2)OCO5)cc1` it is 3.98.
Take `Cc1cc(=O)oc2c1c(C)nn2-c1cccc(Br)c1`: the z-score is 2.1.
In the case of `COC(=O)c1cccc(N2C(=O)C3C4C=CC(CC4)C3C2=O)c1` (stereo not drawn), the z-score is -0.18.
The result for `Cc1nn(C)c(C)c1CNC(=O)Cn1c(-c2cccs2)cc2cc(Cl)ccc21` reads 0.84; that for `COc1ccc(N2C(=O)C3CCCN3C2c2cccc(OC)c2)cc1` (stereo not drawn), -0.15.
The result for `Cc1cccc(NC(=O)c2cc3c(s2)-c2ccccc2S(=O)(=O)C3)n1` reads 1.46; that for `Cc1c2c(c(O)c3c(O)cccc13)C(=O)OC2[C@@H]1C(N(C)C)C(O)=C(C(N)=O)C(=O)[C@H]1O` (stereo partly drawn), 31 (active); that for `COc1cc(C2OC(c3ccc(Br)cc3)=NN2C(C)=O)ccc1OC(C)=O` (stereo not drawn), 1.63.
Consider `Cc1ccc(S(=O)(=O)Nc2cccc(-c3cn4ccccc4n3)c2)cc1C`, for which the z-score was 0.58.
The figure for `CCC(C)N(CCNC(=O)Nc1cn(C)c(=O)c2ccccc12)Cc1ccco1` (stereo not drawn) is 1.06; for `COc1cc(Br)c(CCn2c(=O)[nH]c(=O)c3sc(N)nc32)cc1OC` it is 28.5 (active).
Take `CN1C(=O)C[C@H](C(=O)O)C1c1cccnc1` (stereo partly drawn): the z-score is 1.8.
Take `CN1CCN(c2cc(NCCCC(=O)O)c3c4c(onc24)-c2ccccc2C3=O)CC1`: the z-score was 1.94.
On to `O=C(CSc1nnc2scc(-c3ccccc3)n12)N1CCOCC1`, for which the z-score was 0.4.
The result for `CC1CCCC(NC(=O)C(C)n2ncn3cccc3c2=O)C1C` (stereo not drawn) reads 11 (active); that for `Cc1cccc(NS(=O)(=O)c2ccc(-c3ccc(=O)[nH]n3)o2)c1C`, 0.96; that for `Cc1nn(C)c(C)c1CNS(=O)(=O)c1ccc2c(c1)oc(=O)n2C`, 0.45.
As for `CCOc1ccc(-c2nc3c(s2)CN(S(=O)(=O)c2cccc4nsnc24)CC3)cc1`, the z-score is 0.4.
With `Oc1ccc(-c2csc(Nc3cccnc3)n2)cc1`, the z-score is -0.3.
As to `CCOC(=O)C1=C(C)NC2=C(C(=O)C(C(=O)OC)C(C)C2)C1c1ccc(C)s1` (stereo not drawn), the z-score was 1.89.
The figure for `CCc1nc2nc(CSc3nc4ccc(NC(=O)c5ccco5)cc4s3)cc(=O)n2[nH]1` is 4.94 (active); for `CSc1cccc(NC(=O)N2c3ccccc3NC3=C(C(=O)CCC3)C2c2ccco2)c1` (stereo not drawn) it is 0.6; for `Cc1nc2nc(Cc3ccccc3)[nH]n2c(=O)c1C` it is 2.84.
As for `CC1CCCN(C(=O)Cn2c(=O)oc3cc(S(=O)(=O)N4CCCCC4C)ccc32)C1` (stereo not drawn), the z-score is 1.86.
The figure for `COc1ccc(-c2cc(=O)c3c(O)cc(O[C@@H]4O[C@H](CO[C@@H]5O[C@@H](C)[C@H](O)[C@@H](O)[C@H]5O)[C@@H](O)[C@H](O)[C@H]4O)cc3o2)cc1O` is 4.29.
Regarding `CCNc1nc(Nc2ccc(Cl)cc2C)c2cnn(C)c2n1`, the z-score was 0.26.
The result for `O=c1ccc2cc(S(=O)(=O)N3CCN(C4CCCCC4)CC3)ccc2[nH]1` reads 18.9 (active); that for `O=C(NCc1cccnc1)c1ccc(CN2CC(=O)N3CCCC3C2=O)cc1` (stereo not drawn), 1.95.
The figure for `O=C(CSCc1cnn(-c2ccccc2)c1-n1cccc1)Nc1ccccc1F` is 1.3.
The result for `O=C(CSc1nnc(-c2ccco2)c(-c2ccco2)n1)Nc1ccc(Br)cc1` reads 24.6 (active); that for `O=C(OCc1cc(=O)n2nc(C3CCCCC3)sc2n1)c1ccccc1`, 0.63; that for `CCNC(=O)C1=CC(c2cccs2)=NS(=O)(=O)N1C`, 1.38.
With `CCCOC(=O)C1=C(C)Nc2nnnn2C1c1cc(Br)ccc1OC` (stereo not drawn), the z-score was -6.75.
The result for `Cc1ccc(C2CC(c3cccc(C)c3)n3nc(N)nc3N2)cc1` (stereo not drawn) reads 0.73; that for `CC1CCCC(NC(=O)C2(C)Cn3c(cc4occc43)C(=O)N2Cc2ccc3c(c2)OCO3)C1C` (stereo not drawn), 6.96 (active).
The figure for `O=C(CSc1ccc(-c2cccs2)nn1)Nc1ccc(Br)cc1` is 2.14.
The figure for `O=c1[nH]c(-c2cccc(Cl)c2)nc2c1Cc1cc(F)ccc1O2` is 1.31; for `O=C1c2ccc(O)cc2O[C@H](c2cc(O)c(O)c(O)c2)[C@H]1O` it is 9.31 (active).
`Cc1cccc(Nc2nc(-c3ccccc3)cs2)n1`: the z-score was 1.14.
`C=CCOC(=O)C1=C(C)NC2=C(C(=O)CC(C)(C)C2)C1c1cc2c(cc1Cl)OCO2` (stereo not drawn): the z-score was 0.26.
In the case of `CCN(CC)C(=O)CCc1nc(CN2CCN(S(=O)(=O)c3cccs3)CC2)no1`, the z-score was -6.66.
The result for `COc1ccc(N2CSC3=C(C#N)C(c4cccc(Br)c4)CC(=O)N3C2)cc1` (stereo not drawn) reads -0.77; that for `O=C(O)c1[nH]c2ccccc2c1-n1cccc1`, 13.1 (active); that for `CCOc1ccc(C2CC(=O)N3CN(c4ccc(OC)cc4OC)CSC3=C2C#N)cc1OC` (stereo not drawn), -4.55.
The figure for `O=C(CSc1nnc2c3ccccc3nc(-c3ccccc3)n12)Nc1ccccc1` is 0.64.
The figure for `CCC(CC)C(=O)Nc1ccc(OCc2cc(=O)n3cccc(C)c3n2)cc1` is 2.07.
With `Cc1cc2c(cc3c(=O)n(CC(=O)NC4CCCC(C)C4C)ncn32)s1` (stereo not drawn), the z-score is -0.21.
For `O=C(CSc1ncc(S(=O)(=O)c2ccccc2)c(=O)[nH]1)Nc1cccc(F)c1`, the z-score is -1.01.
The figure for `Cc1ccc(S(=O)(=O)Nc2ccc3c(c2)oc(=O)n3C)cc1` is 1.19; for `CN1C(C(=O)N2CCCc3ccccc32)=CC(c2ccc3c(c2)OCO3)=NS1(=O)=O` it is 2.14.
As for `O=C1c2ccccc2C(Nc2ccc(F)cc2F)N1c1ccccn1` (stereo not drawn), the z-score is 2.34.
Take `COc1ccc(-n2c(=O)[nH]c(=O)c3sc(NC(=O)Nc4ccccc4)nc32)cc1`: the z-score was -0.15.
The figure for `O=c1[nH]c(SCc2ccccc2)nnc1-c1ccccc1` is -0.2.
For the compound `COC(=O)c1cc2n(n1)CC(C)(C(=O)NC1CCC(C)CC1)N(CCc1cccs1)C2=O` (stereo not drawn), the z-score is 0.65.
The figure for `COc1ccccc1C1OC(c2cc(C3CC3)nc3ccccc23)=NN1C(C)=O` (stereo not drawn) is 1.12; for `COc1cccc(OCc2cc(=O)n3nc(C)sc3n2)c1` it is -0.36.
Regarding `Cc1[nH]c2ccccc2c1C(=O)C(=O)N(C)c1ccccc1`, the z-score was -0.5.
The result for `CN(C)CCCNc1cc(N2CCN(c3ccccc3F)CC2)c2noc3c2c1C(=O)c1ccccc1-3` reads 5.01 (active); that for `Cc1noc2ncnc(N3CCCC(C(=O)Nc4ccccn4)C3)c12` (stereo not drawn), 0.85; that for `NC(=O)Cn1c(=O)n(CCCCC(=O)NCc2ccco2)c(=O)c2ccccc21`, -0.85.
Consider `COC(=O)C(=O)c1c(-c2ccc(Br)cc2)[nH]c2ccccc12`, for which the z-score was 1.05.
Consider `O=C1c2ccccc2S(=O)(=O)N1Cc1nnnn1-c1ccccc1`, for which the z-score is 2.08.
For the compound `CN1C(C(=O)NCc2ccccc2)=CC(c2ccc3c(c2)OCO3)=NS1(=O)=O`, the z-score was 3.21 (active).
`CCCS(=O)(=O)Nc1cccc(-c2cn3ccsc3n2)c1`: the z-score was 15.9 (active).
Consider `CCc1ccc(C2CC(=O)Nc3c2c(C)nn3-c2nc3ccccc3[nH]2)s1` (stereo not drawn), for which the z-score was 1.63.
In the case of `O=C(C1CCN(S(=O)(=O)c2ccc3[nH]c(=O)ccc3c2)CC1)N1CCCC1`, the z-score is 0.85.
The figure for `CCN(CC)C(=O)Cn1c(-n2nc(C)cc2C)nc2c(c1=O)CCCC2` is 1.12; for `CCCSc1ncc(CO)n1Cc1ccccc1` it is 1.26; for `C=CCNC(=O)c1sc(=S)n2c1[nH]c(=O)c1ccc(C(=O)OC)cc12` it is -0.19.
Regarding `Nc1cc(=O)nc(SCc2ccccc2)n1Cc1ccco1`, the z-score was 0.7.
Consider `Nc1ccc(-c2cc(=O)n3[nH]cnc3n2)cc1`, for which the z-score is 10.6 (active).
On to `COCCCN1C(=O)c2cc3sccc3n2CC1(C)C(=O)NC1CCCC(C)C1C` (stereo not drawn), for which the z-score is 2.51.
As to `CCOC(=O)c1[nH]c(C)c(C(=O)NC2CCCC(C)C2C)c1C` (stereo not drawn), the z-score is 0.78.
The result for `Cc1ccc(S(=O)(=O)Nc2ccc3[nH]c(=O)oc3c2)cc1C` reads 0.9.
For the compound `O=C1CCCC2=C1C(c1cccs1)N(C(=O)CCC(=O)N1CCOCC1)c1ccccc1N2` (stereo not drawn), the z-score was 0.78.
Take `O=C(NCc1ccc2c(c1)OCO2)c1sc2ncccc2c1-n1cccc1`: the z-score is 0.34.
For the compound `Cc1cc(NCc2cccs2)n2nc(Cc3cccc(F)c3)nc2n1`, the z-score is 1.34.
The result for `Cc1ccc(C2Nc3cccc4cccc(c34)N2)cc1` reads 6.71 (active); that for `CCn1c(C(C)N2CCCCC2)nc2ccccc21` (stereo not drawn), 1.
